# AmpC no deterg: AmpC beta-lactamase inhibition without detergent; Potency, µM (titrated, usually from 57.1 µM), inactives show top-dose activity change, negative = inhibition, usual class: inhibitors; P00811; 330,000 tested, 0.52% active; AmpC nitrocefin hydrolysis, absorbance 480 nm, 0.0001% Triton; active = well fitted curve in the direction sought with a large enough effect; inconclusive = small, poorly fitted or top-dose-only effect, or another doubt; inactive = no such curve, though single readings can be large; an effect the other way counts as inactive or inconclusive;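 also: potency is read from the fitted curve at half-maximal effect; plate controls were no compound for no effect and no enzyme for full effect; nearly all actives have a fitted effect of over 20% in size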
# Target sequence (P00811 whole entry, looked up): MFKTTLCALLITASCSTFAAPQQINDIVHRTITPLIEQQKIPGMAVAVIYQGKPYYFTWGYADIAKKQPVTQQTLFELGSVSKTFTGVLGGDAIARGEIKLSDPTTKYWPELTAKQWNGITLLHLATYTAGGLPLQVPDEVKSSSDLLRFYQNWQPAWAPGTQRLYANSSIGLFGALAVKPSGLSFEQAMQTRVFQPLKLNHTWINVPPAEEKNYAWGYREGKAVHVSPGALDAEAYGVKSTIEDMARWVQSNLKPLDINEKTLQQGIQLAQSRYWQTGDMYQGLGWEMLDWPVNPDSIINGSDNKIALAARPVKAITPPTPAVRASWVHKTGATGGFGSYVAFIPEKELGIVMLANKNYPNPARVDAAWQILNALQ
#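 AmpC (5.3 nM in the dispensed reagent) in 20 mM phosphate pH 7.0 with 0.01% (detergent screen) or 0.0001% Triton X-100 was preincubated with compounds for 15 min at room temperature. Nitrocefin was then added from an 800 uM solution, and hydrolysis was followed at 480 nm.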
# NS1 function inh: inhibitors of influenza NS1 protein function. Potency, µM (doses to about 46.1 µM), for the others: at the highest dose activity, positive = more growth. 270,000 tested, 0.4% active. AID 2326; also: potency is read from the fitted curve at half-maximal effect; actives are rising curves; nearly all actives have a fitted effect of over 50% in size
#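 Read-out: OD600 growth recovery of NS1-expressing budding yeast. Cells grown overnight at 30C in -URA glucose medium, washed, resuspended and diluted 1:100 in 2% galactose assay medium, pH 6.0. Same strain lacking NS1 served as positive control.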
# AmpC inh detg: blocks E. coli AmpC beta-lactamase in detergent assay. P00811. AmpC hydrolysis of nitrocefin, absorbance 480 nm, 0.01% Triton. Potency, µM (highest dose often 114 µM), for the others: at the highest dose activity change, negative = inhibition, actives largely listed as inhibitors. 370,000 tested, 0.041% active. AID 485294; active = well fitted curve in the direction sought with a large enough effect; inconclusive = small, poorly fitted or top-dose-only effect, or another doubt; inactive = no such curve, though single readings can be large; an effect the other way counts as inactive or inconclusive;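 also: potency is read from the fitted curve at half-maximal effect; 0% = no-compound wells and -100% = no-enzyme wells; nearly all actives have a fitted effect of over 25% in size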
#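 AmpC (5.3 nM in the dispensed reagent) in 20 mM phosphate pH 7.0 with 0.01% (detergent screen) or 0.0001% Triton X-100 was preincubated with compounds for 15 min at room temperature. Nitrocefin was then added from an 800 uM solution, and hydrolysis was followed at 480 nm.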
# Shiga inhibitor: inhibitors of Shiga toxin in Vero cells | Vero cells, Shiga toxin protein synthesis inhibition reporter | inhibition, % at 38.7 µM | 290,000 tested, 9.2% active; in the data active = inhibition mostly above about 28%, no sharp cut-off; inactive = mostly below about 43%; also: 0% is about no effect
# CHX counter-1: counter-screen hit for Shiga toxin inhibitors, cycloheximide; cell reporter, cycloheximide protein synthesis inhibition counterscreen; max response, %; 300,000 tested, 12% active; AID 2314; in the data active = max response mostly above about 13%, no sharp cut-off; inactive = mostly below about 14%; also: read at 38.3 µM for the half of the compounds with a filed dose; 0% is about no effect
# CHX counter-2: counter-screen for Shiga toxin inhibitors: cycloheximide protein synthesis block. 510 tested, 3% active. shares compounds with Shiga inhibitor. Cycloheximide counterscreen, protein synthesis reporter, Shiga toxin assay. Potency, µM (titrated, usually from 38.3 µM), for the others: at the top dose activity (activation), usual class: activators; also: potency is read from the fitted curve at half-maximal effect; 0% is about no effect
# An asterisk follows results filed as active; ? = inconclusive; · = no result given; + = active, no number; [ ] = dose if it differs, or a comment. This is one part of a sample in which hits are shown more often than they occur. Unless noted, calls follow the shape of the full dose curve.
SMILES,AmpC no deterg,NS1 function inh,AmpC inh detg,Shiga inhibitor,CHX counter-1,CHX counter-2
CCOC(=O)c1ccc(NC(=O)Nc2ccn(C)n2)cc1,-25%,-37%,1%,47*,13,?
O=C(NCCc1csc(-c2cccnc2)n1)c1ccc(Cl)cc1,-7%,-5%,4%,21*,-2,?
Nc1cc(N)nc(SCC(=O)Nc2ccc(Br)cc2Cl)n1,-20%,2%,?,48*,14,?
CCN(C(=O)c1cccn(Cc2ccccc2C)c1=O)c1ccccc1,·,·,3%,·,·,·
CCOC(=O)C1CCCN(C(=O)c2cc(Nc3ccc(OC)c(OC)c3)nc3ccccc23)C1 (stereo unspecified),146%,-35%,0%,38*,10,4%
CCn1c(=O)c2cc(C(=O)NCCc3cccc(C)c3)sc2c2ccccc21,·,·,-9%,·,·,·
O=C(c1ccc2c(Cl)c3c(nc2c1)CCCC3)N1CCN(c2cccc(C(F)(F)F)c2)CC1,·,·,-7%,·,·,·
COc1ccc(-n2c3c(c(=O)[nH]c2=O)C(NC(=O)c2ccncc2)(C(F)(F)F)C(=O)N3)cc1 (stereo unspecified),-18%,·,-14%,34,10,·
CC(=O)Nc1ccc2c(c1)CCCC2,-2%,-6%,-2%,20*,-3,0%
CCC(C)(C(=O)NC1CCCC1)N(Cc1cccs1)C(=O)c1ccccn1 (stereo unspecified),-6%,·,0%,-15,10,·
CC(=O)Nc1cccc(NC(=S)Nc2cccc(Cl)c2C)c1,-23%,·,-9%,15,7,·
N#Cc1ccccc1OCC(=O)NC(=O)NCc1ccccc1,-18%,·,?,21,8,·
COc1ccccc1N(CCC#N)C(=O)CSc1nc(-c2ccccc2)cn1N,17%,3%,-8%,75*,-2,0%
Cc1ccc(C)c(S(=O)(=O)/N=C2\C=C(NS(=O)(=O)c3ccccc3)C(=O)c3ccccc32)c1,-47%,-2%,-6%,-7,-4,·
CC1CC(C)CN(C(=O)CSc2nnc(-c3ccc(Cl)cc3)o2)C1 (stereo unspecified),-14%,-9%,?,-11,-2,·
CC(C)c1nnc(NC(=O)CSc2nc3ccccc3s2)s1,-39%,-69%,-9%,50*,3,1%
CCN(CC)c1ncnc2c1cnn2-c1cc(Cl)ccc1C,·,·,5%,·,·,·
COc1cccc(C(C(=O)NC2CCCC2)N(C(=O)c2ccco2)C2CC2)c1OC (stereo unspecified),22%,1%,-14%,35*,-2,2%
COc1ccccc1CNC(=O)Cn1cc([N+](=O)[O-])ccc1=O,-18%,0%,0%,50*,-3,-2%
COc1ccc(-c2noc(CNC(=O)c3ccc4c(c3)OCO4)n2)cc1,21%,-29%,3%,-11,-3,·
Cc1nc(N2CCN(C(=O)c3ccco3)CC2)nc2c1C(=O)CCC2,141%,6%,-3%,36*,15,?
CC(=O)c1ccccc1Oc1ncnc(N)c1[N+](=O)[O-],-20%,3%,-9%,29*,2,0%
CCCCC(C)/C=C(C)/C=C(\C)C(=O)NC1=CC(O)(/C=C/C=C/C=C/C(=O)NC2=C(O)CCC2=O)C2OC2C1=O (stereo unspecified),·,·,·,-4,-6,·
CCOc1ccc(C(=O)NCCS(=O)(=O)N2CCN(c3cccc(Cl)c3)CC2)cc1,·,·,10%,·,·,·
Cc1cc(=O)n(CCO)c(O)c1C#N,-19%,-4%,2%,-7,-1,·
SMILES,AmpC no deterg,NS1 function inh,AmpC inh detg,Shiga inhibitor,CHX counter-1,CHX counter-2
CC1CN(C(=O)Cc2ccc(-c3ccccc3)cc2)CC(C)O1 (stereo unspecified),93%,-13%,-8%,-18,18,·
Cc1cccc(NC(=O)CSc2nnc(NC(=O)CN3CCCCC3)s2)c1,-44%,-1%,-10%,13,1,·
O=C(Cn1cc2c(n1)CCCCC2)Nc1ccccc1Br,-7%,-7%,2%,73*,11,-1%
Cn1nccc1C(=O)Nc1sc2c(c1C#N)CCCC2,-30%,-22%,1%,16*,16,?
CC1Cc2ccccc2N1Cc1cc(=O)n2ccsc2n1 (stereo unspecified),17%,13%,-7%,25*,1,0%
O=c1ccc(-c2ccccc2)nn1Cc1ccc(F)cc1,-1%,-7%,-5%,23,10,·
CC1CC(C)CN(C(=O)C2CCN(S(=O)(=O)c3cccs3)CC2)C1 (stereo unspecified),0%,-8%,3%,-7,-4,·
COc1ccc(NC(=O)c2ccccc2[N+](=O)[O-])cc1,-8%,7%,?,40*,5,5%
O=C(c1ccc2c(c1)N(Cc1ccccc1F)C(=O)c1ccccc1S2=O)N1CCOCC1 (stereo unspecified),·,·,-11%,·,·,·
COCCOC(=O)c1c(C)oc2ccc(OC(=O)c3ccco3)cc12,32%,-37%,18%,+,12,5%
COc1ccc(NC(=O)c2cccnc2Nc2ccc(OC)cc2)cc1,-7%,-3%,?,42*,5,1%
O=c1c(S(=O)(=O)c2ccccc2)cn(Cc2cccc(F)c2)c2cc(N3CCOCC3)c(F)cc12,·,·,-1%,·,·,·
CC(C)NS(=O)(=O)c1ccc(OCC(=O)Nc2ccccc2F)cc1,-37%,4%,?,34*,7,8%
O=C(Cc1cccs1)Nc1ccc(-c2nnc(-c3ccco3)o2)cc1,-14%,·,-15%,49*,12,?
CCCn1c(C)cc(/C=C(\C#N)C(=O)OCC(=O)NC(=O)NCC)c1C,-13%,-3%,-12%,18,6,·
NC(=O)[C@@H]1CCCN1C(=O)c1ccc2nc(Cc3cccc(Cl)c3)oc2c1,9%,-5%,1%,24*,-2,0%
CC(C)C(=O)NC(=S)N1CCc2ccccc21,-19%,6%,-8%,9,-2,·
COc1cccc(CNC(=O)CSc2cc(C)[nH]c(=O)n2)c1,·,·,-3%,·,·,·
O=C(COc1ccc(Br)cc1CNCCc1ccccc1)NCc1ccccc1,-9%[2.29 µM],-3%,3%,40*,12,2%
Cn1nnc(NC(=O)/C=C/c2ccco2)n1,-31%,8%,3%,10,14,·
COc1ccccc1-n1cnnc1SCC(=O)Nc1ccccc1,-8%,9%,-5%,62*,1,6%
O=c1[nH]c(=O)n(Cc2ccco2)c2c1C(C(F)(F)F)(C(F)(F)F)N=C(c1ccc(F)cc1)N2,-17%,14%,10%,67*,5,-1%
COC(=O)c1ccc(CN2CCN(CCC(C)C)C(CCO)C2)cc1 (stereo unspecified),-4%,-3%,6%,6,-3,·
O=C(NC1CCN(Cc2ccccc2)CC1)c1ccc2c(c1)[nH]c(=O)n2Cc1ccc(F)cc1,-13%,0%,-1%,-10,-3,·

# Compound activity: PubChem, National Center for Advancing Translational Sciences (NCATS)
